26 compounds from PubChem BioAssay can be followed below.

Neurogenic locus notch homolog protein 3 (Homo sapiens), sequence (Q9UM47 whole entry, looked up): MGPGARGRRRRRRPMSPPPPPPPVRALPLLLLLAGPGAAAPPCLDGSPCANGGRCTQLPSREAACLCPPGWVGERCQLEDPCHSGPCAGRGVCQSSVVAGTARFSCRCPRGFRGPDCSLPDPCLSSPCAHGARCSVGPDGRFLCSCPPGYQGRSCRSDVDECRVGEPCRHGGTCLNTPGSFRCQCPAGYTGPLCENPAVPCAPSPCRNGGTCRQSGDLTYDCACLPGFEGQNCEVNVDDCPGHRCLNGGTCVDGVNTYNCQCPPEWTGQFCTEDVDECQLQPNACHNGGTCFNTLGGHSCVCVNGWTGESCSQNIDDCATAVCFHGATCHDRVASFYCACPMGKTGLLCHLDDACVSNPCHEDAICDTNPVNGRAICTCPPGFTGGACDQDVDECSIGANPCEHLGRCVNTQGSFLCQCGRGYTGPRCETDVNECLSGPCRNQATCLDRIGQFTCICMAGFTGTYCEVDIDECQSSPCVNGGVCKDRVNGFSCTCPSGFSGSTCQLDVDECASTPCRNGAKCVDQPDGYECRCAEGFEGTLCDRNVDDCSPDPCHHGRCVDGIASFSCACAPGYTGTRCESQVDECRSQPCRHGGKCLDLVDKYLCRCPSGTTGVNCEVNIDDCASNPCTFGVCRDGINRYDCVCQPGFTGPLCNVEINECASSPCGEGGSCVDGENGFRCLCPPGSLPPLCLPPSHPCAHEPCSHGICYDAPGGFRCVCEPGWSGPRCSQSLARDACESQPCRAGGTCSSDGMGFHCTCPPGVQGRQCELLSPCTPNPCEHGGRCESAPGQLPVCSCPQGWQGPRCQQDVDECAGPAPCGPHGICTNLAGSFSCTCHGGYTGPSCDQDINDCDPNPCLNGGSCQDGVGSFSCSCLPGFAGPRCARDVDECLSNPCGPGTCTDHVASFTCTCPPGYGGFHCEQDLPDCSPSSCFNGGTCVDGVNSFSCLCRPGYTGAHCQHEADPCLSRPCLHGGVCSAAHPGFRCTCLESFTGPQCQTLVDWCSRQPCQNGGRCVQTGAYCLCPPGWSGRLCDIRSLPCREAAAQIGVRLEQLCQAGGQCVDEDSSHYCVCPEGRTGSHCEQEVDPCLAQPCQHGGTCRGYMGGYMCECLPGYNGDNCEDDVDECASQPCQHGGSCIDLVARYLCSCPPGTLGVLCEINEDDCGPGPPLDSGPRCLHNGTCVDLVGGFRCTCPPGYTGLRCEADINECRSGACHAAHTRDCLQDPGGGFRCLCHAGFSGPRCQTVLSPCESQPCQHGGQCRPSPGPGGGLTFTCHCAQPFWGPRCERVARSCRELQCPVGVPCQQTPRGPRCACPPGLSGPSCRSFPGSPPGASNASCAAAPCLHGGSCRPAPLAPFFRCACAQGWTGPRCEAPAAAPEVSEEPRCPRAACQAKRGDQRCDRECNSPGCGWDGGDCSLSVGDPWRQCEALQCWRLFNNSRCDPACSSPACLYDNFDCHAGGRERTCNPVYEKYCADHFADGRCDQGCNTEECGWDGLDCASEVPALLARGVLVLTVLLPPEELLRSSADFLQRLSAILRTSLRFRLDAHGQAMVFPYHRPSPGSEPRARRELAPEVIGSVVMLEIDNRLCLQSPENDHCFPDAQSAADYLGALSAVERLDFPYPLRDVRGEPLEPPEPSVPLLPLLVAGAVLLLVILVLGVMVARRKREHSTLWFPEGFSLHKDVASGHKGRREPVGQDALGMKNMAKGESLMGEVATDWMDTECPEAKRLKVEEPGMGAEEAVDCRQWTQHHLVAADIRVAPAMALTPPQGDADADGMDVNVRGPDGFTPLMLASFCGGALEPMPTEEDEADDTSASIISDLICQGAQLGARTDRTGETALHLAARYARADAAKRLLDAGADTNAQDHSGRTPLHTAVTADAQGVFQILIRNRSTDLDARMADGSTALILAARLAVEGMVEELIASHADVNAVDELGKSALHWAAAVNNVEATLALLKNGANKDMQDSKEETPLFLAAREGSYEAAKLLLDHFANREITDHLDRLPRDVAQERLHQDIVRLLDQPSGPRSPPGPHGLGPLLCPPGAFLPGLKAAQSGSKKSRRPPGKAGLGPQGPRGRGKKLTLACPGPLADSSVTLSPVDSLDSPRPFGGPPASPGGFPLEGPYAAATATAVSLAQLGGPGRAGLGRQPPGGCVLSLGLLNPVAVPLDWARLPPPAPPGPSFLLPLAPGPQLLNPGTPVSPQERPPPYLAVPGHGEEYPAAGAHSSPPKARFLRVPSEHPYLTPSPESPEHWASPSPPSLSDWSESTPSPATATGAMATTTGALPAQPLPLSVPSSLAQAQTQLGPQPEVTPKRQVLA

The test concerns the target Neurogenic locus notch homolog protein 3 (Homo sapiens) (UniProt Q9UM47). Put plainly: NOTCH3 binders on small-molecule microarray, primary screen, biochemical, 635/667 nm fluorescence (AID 1096). The conditions noted are these: NOTCH3 binding, 635 nm fluorescence, higher = more signal.
In turn, `COc1cc2c(cc1O)C(C)N(Cc1ccc([N+](=O)[O-])o1)CC2` (stereo unspecified) returned a composite z-score of 1.07.

Turning to `COCCOC(=O)N1C(=O)[C@@]2(c3cc(C#Cc4ccc(OC)cc4)ccc31)[C@H](c1ccc(O)cc1)N1[C@H](c3ccccc3)[C@H](c3ccccc3)OC(=O)[C@H]1[C@@H]2C(=O)N1CCCCCCC1`, the composite z-score turned out to be 0.0324.

For the compound `COc1ccc([Si](C)(C)[C@@H]2[C@@H](CC(=O)N(CCO)Cc3ccccc3)O[C@]3(C(=O)N(Cc4cccc(N5C(=O)c6cccc7cccc5c67)c4)c4ccccc43)[C@H]2C)cc1`, the composite z-score turned out to be 0.455.

As for `Cc1ccc(S[C@]2(C(=O)O)CC(=O)N(Cc3ccccc3Cl)[C@@H]2c2ccc(CO)cc2I)cc1`, the composite z-score was -0.162.

Compound `COC(=O)C1=CC(CCCO)=CC(C2CC2)N(C)C=C1C(=O)OC` (stereo unspecified) returned a composite z-score of -0.752.

As to `COCCOC(=O)N1C(=O)[C@@]2(c3cc(C#CCC(C(=O)OC)C(=O)OC)ccc31)[C@H](C(=O)N1CCc3cc(OC)c(OC)cc3C1)[C@H]1C(=O)O[C@H](c3ccccc3)[C@H](c3ccccc3)N1[C@@H]2c1ccc(OCCO)cc1`, the composite z-score came out at 1.08.

In the case of `COc1ccc([Si](C)(C)[C@H]2[C@H](CCO)O[C@@]3(C(=O)N(Cc4cccc(N5C(=O)COc6ccccc65)c4)c4ccccc43)[C@@H]2C)cc1`, the composite z-score worked out at 0.14.

Turning to `CN(C)CCCNC(=O)[C@@]1(C)c2ccccc2C(=O)N(Cc2ccccc2)[C@H]1c1ccc(CO)cc1`, the composite z-score was -0.652.

`COC(=O)c1c2oc(c1C(=O)OC)C(=O)N(Cc1ccccc1)Cc1cn(nn1)C[C@H](Cc1ccccc1)NC(=O)N[C@H](CO)CC2` gave a composite z-score of 0.43.

`[N-]=[N+]=NCc1ccccc1[C@H]1OC(c2ccc(OCCCO)cc2)=N[C@@]1(CCS(=O)(=O)c1ccccc1)C(=O)N1CCCCC1`: the composite z-score stood at 0.992.

Consider `O=C(CS)NCCCCCNC(=O)[C@@H]1C[C@@H]2C(=O)N3CCC[C@H]3C(=O)N2[C@@H]1c1cccc(OCCO)c1`, for which the composite z-score worked out at 0.0995.

Turning to `COCCOC(=O)N1C(=O)[C@@]2(c3cc(C#CCCO)ccc31)[C@H](C(=O)Nc1nc3ccccc3s1)[C@H]1C(=O)O[C@H](c3ccccc3)[C@H](c3ccccc3)N1[C@@H]2c1ccccc1OCCO`, the composite z-score came out at 1.09.

`C[C@@H]1NC(=O)[C@@]23C(=O)N[C@@H](Cc4ccccc4)C2[C@H](C)[C@@]2(C)O[C@H]2C3/C=C/C/C=C\CNC(=O)[C@@H]2CCCN2C1=O` (stereo partly specified) gave a composite z-score of -0.526.

For `CCC[C@@H]1C[C@@]1(CCC)[C@@H](NC(=O)OCc1ccccc1)c1ccc(-c2ccccc2)cc1`, the composite z-score was -0.621.

As for `CC[C@H]1C2=C3C(CC[C@H]4C(OCc5ccc(F)cc5C(F)(F)F)OC[C@](C)([C@@H]34)N(C(=O)OC(C)(C)C)C2)C(COC)C1COC` (stereo partly specified), the composite z-score stood at 0.949.

In turn, `CC(C)(C)OC(=O)CC[C@@]1(C(=O)NCc2ccccc2)N=C(c2ccc(OCCCO)cc2)O[C@@H]1c1ccccc1N=[N+]=[N-]` gave a composite z-score of 1.05.

For the compound `CCC(CC)C(O)C1C=CC2C(=O)N(c3ccccc3)C(=O)C2N1Nc1ccc(C(C)C)cc1` (stereo unspecified), the composite z-score amounted to 1.03.

Compound `C[C@H]1NC(=O)[C@@]23C(=O)N[C@@H](Cc4ccccc4)C2[C@H](C)[C@@]2(C)O[C@H]2C3/C=C/C/C=C\CNC(=O)[C@H](Cc2ccccc2)NC1=O` (stereo partly specified) had a composite z-score of 0.967.

Turning to `COCCOC(=O)N1C(=O)[C@@]2(c3cc(C#CC4=CCCCC4)ccc31)[C@H](C(N)=O)[C@H]1C(=O)O[C@H](c3ccccc3)[C@H](c3ccccc3)N1[C@@H]2c1ccccc1OCCO`, the composite z-score was 1.11.

In turn, `CCOC(=O)C[C@H]1[C@H](OC(=O)c2cc3ccccc3oc2=O)[C@@H](NC(=O)c2ccc(-c3ccccc3)cc2)c2cc(OCCCO)ccc2N1C(=O)c1ccc2ccccc2n1` displayed a composite z-score of 1.05.

`COC(=O)[C@@]1(Cc2ccc(F)cc2)[C@H]2c3cc(C(=O)N(C)C)n(Cc4cc(F)cc5c4OCOC5)c3C[C@H]2CN1C(=O)c1ccccc1`: the composite z-score came to 1.04.

Compound `COC(=O)[C@@]1(Cc2ccccc2)[C@@H]2C(=CC(=O)[C@H]2CC(=O)C(=O)N(C)C)CN1C(=O)c1ccccc1` gave a composite z-score of 1.06.

`CN1C(=O)C2C=CC(C(O)c3ccc(F)cc3)N(Nc3ccccc3)C2C1=O` (stereo unspecified) displayed a composite z-score of 1.02.

For the compound `CCCC[C@@H]1C[C@H]1[C@@H](NC(=O)c1ccccc1)c1ccc(C(F)(F)F)cc1`, the composite z-score was -0.769.

`COc1ccc([Si](C)(C)[C@H]2[C@H](CCn3cc([C@H](O)c4ccccc4)nn3)O[C@@]3(C(=O)N(Cc4ccc(N5C(=O)c6cccc7cccc5c67)cc4)c4ccccc43)[C@@H]2C)cc1` showed a composite z-score of -0.0817.

In turn, `C[N+](C)(C)CCCC[C@@H]1NC(=O)[C@H]2C[C@@H](C(=O)NCCCCCCN)[C@@H](c3ccc(O)cc3)N2C1=O` showed a composite z-score of 0.64.
